Experimental data from PubChem BioAssay AID493208 (National Center for Advancing Translational Sciences (NCATS), 2011).
About 340 (0.77%) of roughly 44,000 compounds were called active. About 5% were inconclusive and are not listed. The call rests on the fitted dose curve; in most records, active means well fitted inhibition curve with a large enough effect; inconclusive means small, poorly fitted or top-dose-only effect; inactive means flat fitted curve, though single readings scatter. Only a selection was taken, and actives are over-represented in it overall.

Test: Acumen qHTS Assay for Inhibitors of the mTORC1 Signaling Pathway in MEF (Tsc2-/-, p53-/-) Cells: Sytravon; further: nearly all actives have a fitted effect of over 50% in size
Details: phospho-rpS6 immunofluorescence/PI, 24 h; series mostly up to 38.3 µM
Source text: NIH Molecular Libraries Probe Production Centers Network [MLPCN] NIH Chemical Genomics Center [NCGC] MLPCN Grant: NS059428-01 Assay Submitter (PI): Blenis, John; Hoffman, Greg; Harvard University NCGC Assay Overview: The mammalian target of rapamycin (mTOR) is an intracellular serine/threonine kinase Aberrant regulation of mTOR signaling plays a causative role in a number of human diseases, including cancer, benign tumors such as lymphangioleiomyomatosis (LAM) and Tuberous Sclerosis Complex (TSC), and metabolic diseases such as diabetes and obesity. This project aims to identify inhibitors of ribosomal protein S6 (rpS6) phosphorylation. The phosphorylation of rpS6 is a key event downstream of mTOR activation. The assay uses a phospho-specific antibody of phospho-rpS6 to detect inhibitors of mTOR activation. Mutations in the Tsc1 and Tsc2 genes are the underlying genetic lesions responsible for TSC, causing constitutive activation of the mTORC1 pathway and leading to profound effects on cell metabolism. Aberrant metabolism in cancer has recently received significant attention as a target to develop therapeutic agents in the treatment of cancer.1 As Tsc2-/- cells have lost the ability to respond to energy and growth factor deprivation, these cells are unable to properly down regulate cellular biosynthetic processes in response to metabolic stress, and are thus extremely sensitive to glucose deprivation-induced death.2 A central goal of this project is to explore the unique cell survival and metabolic properties of cells with Tsc1 or Tsc2 by screening for compounds that selectively target the Tsc2-/- MEFs by screening both Tsc2-/- and WT MEF cell lines. We hope to better understand these aspects of TSC physiology in order to exploit them for therapeutic benefit.
NCGC Acumen Assay Protocol Summary: For quantitative high throughput analysis of mTORC1 signaling, we developed a cell-based assay for immuno-fluorescence based detection of rpS6 phosphorylation on the Acumen Explorer that will be used a platform for the primary small molecule screen. Mouse embryonic fibroblasts (MEFs) are cultured in 1536-well plates using DMEM + 10% FBS. Twenty-four hrs after plating, test compounds (solubilized in DMSO) are delivered and incubated with the cells for 24 hrs at 37 degree Celsius. Following the incubation, media with compound is aspirated and the cells are fixed in 4% paraformaldehyde (PFA) containing PBS + 0.2% TX-100. Next, PFA is aspirated, cells are washed two times with PBS plus 0.2% TX-100 and the cells are blocked for 1 hr at room temperature (blocking buffer: LiCOR Blocking Buffer plus 0.2% TX-100). […] Cells are washed two times with PBS plus 0.2% TX-100, and stained with 10 uM propidium iodide (PI) for 20-25 minutes for cell number measurement (1:500 dilution of Hoescht staining is also added for IN Cell imaging). The plates are scanned on the Acumen Explorer laser scanning instrument (TTP Labtech) using the 488nm laser for simultaneous excitation of the Alexa-488 and PI. […] The normalized phospho-S6 staining is calculated as the ratio of the integrated Alexa 488 intensity divided by the integrated PI intensity for the single concentration rapamycin control (7.5 nM) and DMSO columns. […] Inhibition of the pathway is defined based on the normalized phospho-S6 intensity in rapamycin treated cells. Active cells are defined as those with a normalized phospho-S6 staining above this threshold, and each treatment is reported as the % positive cells in the well, where thresholds are defined by selecting wells with the highest and lowest signal and differentiating between the % non-active and % active populations. In addition to the pathway specific phospho-S6 endpoint, the number of PI stained cells from the Acumen is recorded as a measure of cell viability. The primary screen was performed with a MEF cell line in a defined genetic background, Tsc2-/-, p53-/- cell line stably transfected with an empty vector control (Tsc2-/- MEF).
Potency means the concentration at half of the fitted maximal effect.

Potency, inactive:
COc1ccc(-c2nnc(SCC(=O)Nc3ccccc3C)o2)cc1OC, CCOc1ccc(CNCc2c(C(=O)O)c(C)n(Cc3cccc(OC)c3)c2C)cc1OC, Cc1ccc(-c2cn3c(n2)sc2cc(C(=O)NCCCc4ccccc4)ccc23)cc1, COc1ccc2c(Sc3ccc(C)cc3)c(C(=O)NC(C)c3ccccc3)[nH]c2c1 (stereo not given), CCC(=O)NCc1cc(-c2nn(C)c(=O)c3ccccc23)ccc1OC, COc1ccc(Cl)cc1NC(=O)CSc1nc(-c2cccs2)cc(C(F)(F)F)n1, COc1cc(NC(=O)c2noc3c2CSc2ccccc2-3)cc(OC)c1OC, Cc1ccc2c(=O)c(C(=O)c3cccc(Cl)c3)cn(CC(=O)NCc3ccccc3)c2n1, CCC(=O)N1CCc2cc(CNC(=O)Nc3ccccc3Cl)ccc21, CCN(CC)c1cc(NC2CCCCC2)c2c3c(onc13)-c1ccccc1C2=O, CCN(C(=O)Cn1cc(S(=O)(=O)N2CCN(c3ccccc3F)CC2)c2ccccc2c1=O)c1ccc(C)c(C)c1, COc1cccc(CNCc2c(C(=O)O)n(Cc3ccc(C)cc3)c3cc(C)ccc23)c1OC, Cc1ccccc1NC(=O)Cn1cc(C(=O)c2cccs2)c2ccccc21, CC1=C(c2ccc(Cl)cc2)S(=O)(=O)N=C1N1CCN(c2cc(C)ccc2C)CC1, COc1ccc(CNc2nc(-c3ccc(Cl)cc3)nn2C(=O)c2ccccc2)cc1, CCC1CCCCN1C(=O)Cn1c(=O)n(CCCCCC(=O)NCc2ccccc2)c(=O)c2sccc21 (stereo not given), O=C1CSC2(C(=O)N(Cc3ccccc3)c3ccccc32)N1c1cccc(F)c1 (stereo not given), Cc1ccc(S(=O)(=O)N(CC(=O)Nc2ccc(Cl)cc2Cl)c2ccccc2C)cc1, CC1=C(c2ccc(C)cc2)S(=O)(=O)NC1=NCCCN1CCN(c2cc(C)ccc2C)CC1, Cc1oc2ccc(O)c(CN3CCOCC3)c2c1C(=O)Nc1cccc(Cl)c1C, O=C(c1cnn(-c2ccc(F)cc2)c1-n1cccc1)N1CCN(c2ccc(F)cc2)CC1, Cc1ccc(N2CC(c3nnc(Cc4ccccc4Cl)o3)CC2=O)cc1 (stereo not given), O=C(NCc1ccc2c(c1)CCN2C(=O)c1ccccc1)c1ccccc1, O=C(NCc1ccccc1)c1cc(-c2cccc(Cl)c2)on1, CCOC(=O)c1c(C)[nH]c(CCC(=O)NCCCN2CCN(c3cccc(Cl)c3)CC2)c1C, CCOC(=O)c1cc(-c2ccccc2)n(-c2cccc(C(=O)Nc3cc(OC)cc(OC)c3)c2)c1C, Cn1c(=O)c(C(=O)O)nn(-c2ccccc2)c1=O, COc1cc(NC(=O)c2cc(C3CC3)nc3c2c(C)nn3-c2ccccc2)cc(OC)c1, CCc1ccc(NC(=O)c2cc(S(=O)(=O)NC3CCCCCC3)ccc2F)cc1, COc1ccc(NC(=O)C2CCCN(S(=O)(=O)c3c(C)[nH]c(=O)[nH]c3=O)C2)c(OC)c1 (stereo not given), Clc1cccc(-n2ncc3c(NCCc4ccccc4)ncnc32)c1, O=C(NCCCO)C(=O)Nc1c2c(nn1-c1ccccc1)CSC2, COc1cc2nc(SCC(=O)Nc3ccccc3F)n3nc(-c4ccccc4)nc3c2cc1OC, CCc1ccc(CNC(=O)C2CCN(c3nn4cc(-c5ccc(F)cc5)nc4s3)CC2)cc1, Cc1nc2ccccn2c(=O)c1NC(=O)c1c(F)cccc1F, COc1ccc(Br)cc1CNC(=O)c1cc(=O)[nH]c2ccc(S(=O)(=O)N3CCCC3)cc12, Cc1nc2c(c(C)nn2-c2ccccc2)c(C)c1CCC(=O)NCCc1ccc(Cl)cc1, COc1ccc(N(CC(=O)NCCc2ccc(Cl)cc2)S(=O)(=O)c2c(C)nn(C)c2C)cc1, COc1cc(C(=O)Nc2ccc(-n3c(C)nc4ccccc4c3=O)cc2)cc(OC)c1OC, COc1ccc(-c2noc(CSc3nc4ccc(C)cc4[nH]3)n2)cc1, Fc1ccc(Nc2nc(SCc3ccccc3Cl)nc3ccccc23)cc1, COc1ccc(-c2nnc(SCC(=O)Nc3ccc(C(C)C)cc3)nc2-c2ccc(OC)c(OC)c2)cc1OC, CCOc1cc(C(=O)NCCc2csc3nc(-c4ccc(C)cc4)nn23)cc(OCC)c1OCC, Cc1ccc(Cn2c(CNC(=O)Cc3cccc(C)c3)nc3cccnc32)cc1, COc1ccc(SCc2cc(=O)c3ccc(C)c(C)c3[nH]2)cc1, Cc1cc2ccccc2n1CCNC(=O)c1ccc(F)cc1, Cc1cccc(N2CCN(C3=C(c4ccccc4)C(=O)c4ccccc43)CC2)c1C, COc1cc(NC(=O)c2nc3ccccc3nc2C)cc(OC)c1OC, CCOc1ccc(Nc2c(S(=O)(=O)c3ccccc3)cnc3ccccc23)cc1, CSc1nc(-c2ccccc2Cl)nc2c1Cc1c(CO)cnc(C)c1O2, COc1ccc(Cc2nc3ccc(C(=O)NCc4ccc(OC)cc4OC)cc3o2)cc1, Cc1ccc(C(=O)N2CCc3cc(CNC(=O)c4ccc(Br)cc4)ccc32)cc1, COc1ccccc1NC(=O)c1sc2nc(C)c(C(=O)Nc3ccc(Cl)cc3)c(-c3ccc(Br)cc3)c2c1N, COc1ccc(CNC(=O)CSCc2nc(-c3ccccc3F)oc2C)cc1, Cc1ccc(OCCSc2nc(C)c(Cc3ccccc3)c(=O)[nH]2)cc1, Cc1c(NC(=O)c2cc(-c3ccc(Br)cc3)on2)c(=O)n(-c2ccccc2)n1C, Cc1cccc(NC(=O)N2CCC(CN3CCc4ccccc4C3)CC2)c1C, Cc1cc(NC(=O)c2cccc(Cl)c2)ccc1-c1cc2ccccc2oc1=O, CC(C)CCN(C(=O)Nc1ccc(Cl)c(Cl)c1)C(C)c1cccs1 (stereo not given), CCOc1ccc(N(CC)C(=O)c2cc3c(=O)oc4ccccc4c3s2)cc1, Cc1ccc(OCC(=O)Nc2ccc(OCc3cc(=O)n4c(C)csc4n3)cc2)cc1C, CCOc1cc(-c2nnc(SCC(=O)NC3CCCC3)nc2-c2ccc(OC)c(OCC)c2)ccc1OC, Cc1ccc(C)c(NC(=O)Cn2ccn(-c3ccc(F)cc3)c(=O)c2=O)c1, CCn1c2ccccc2c2cc(NC(=O)COc3ccc(C)cc3C)ccc21, CCc1cccc(NC(=O)Cn2nc(CC)n3c(cc4cc(C)ccc43)c2=O)c1, Cc1ccc(Cn2c(=O)n(CCCC(=O)NCc3ccccc3Cl)c(=O)c3ccccc32)cc1, Cc1cccc(N2CCN(C(=O)c3ccc4c(c3)CCN4S(=O)(=O)c3ccccc3)CC2)c1C, COCCNC(=O)CSc1nc(-c2ccccc2)[nH]c1-c1ccc(C)cc1, CCOc1ccccc1C(=O)NCC(c1ccc(N(C)C)cc1)N1CCCC1 (stereo not given), COc1ccc(-c2cc(C(F)(F)F)nc(SCC(=O)N(C)Cc3ccccc3)n2)cc1OC, COc1ccccc1NC(=O)CSC1=Nc2ccccc2C2=NC(CC(=O)NCc3cccs3)C(=O)N12 (stereo not given), Cc1ccc(-n2c(=O)c3cccnc3n2CC(=O)Nc2ccccc2C(F)(F)F)cc1C, COc1ccc(CNC(=O)c2cc3cccc(OC)c3oc2=O)cc1, CCCCN(CC)CCCNC(=O)Cn1ncc2c([nH]c3ccc(C)cc32)c1=O, COc1ccc(-c2nn(CC(=O)Nc3ccccc3F)c3c2cnc2ccc(F)cc23)cc1, CCOC(=O)c1c(C)[nH]c(CCC(=O)Nc2ccc(OC)c(OC)c2)c1C, COc1cccc(C(=O)NC2=NC(c3ccc(N(C)C)cc3)CC(=O)N2)c1 (stereo not given), CCOc1ccc(CCNC(=O)Cn2nc(CC)n3c(cc4sc(CC)cc43)c2=O)cc1OCC, Cc1ccc(Cl)cc1NC(=O)CCC(=O)N1CC(C)Sc2ccccc21 (stereo not given), Cc1cccc(C)c1Nc1c(-c2ccccc2O)nc2ncccn12, CCCCN(C)S(=O)(=O)c1ccc(C(=O)Nc2sc3c(c2C(N)=O)CC(C)(C)NC3(C)C)cc1, Cc1ccc(C(=O)CC2(O)C(=O)N(CCc3ccccc3)c3ccc(Br)cc32)cc1 (stereo not given), COc1cc(OC)c(NC(=O)N2CC3CCCN3c3ccccc32)cc1Cl (stereo not given), COc1cc(NC(=O)Cn2nc(-c3ccc(C)c(C)c3)ccc2=O)cc(OC)c1, COc1ccc(-n2c(SCC(N)=O)nc3c(oc4ccccc43)c2=O)cc1, COc1ccccc1NC(=O)c1cc(S(=O)(=O)NCCc2ccccc2)ccc1F, CCOC(=O)c1ccc(CN(Cc2ccccc2)S(=O)(=O)c2ccc(Cl)cc2)cc1

Potency, active:
Cn1nnnc1SCCCNCc1cccc(OCc2ccc(Cl)cc2)c1 18.5 µM, CCNS(=O)(=O)c1cc(-c2nnc(Nc3cccc(C(F)(F)F)c3)c3ccccc23)ccc1C 18.5 µM, COc1ccccc1Nc1c2c(nc3ccc(NC(=O)/C=C/c4cc(OC)c(OC)c(OC)c4)cc13)CCCC2 3.29 µM, CCOc1ccc(C(=O)/C=C/c2cn(CC(O)CN3CCCCCC3)c3ccccc23)cc1 (stereo not given) 14.7 µM, CCCCS(=O)(=O)c1oc(-c2cccs2)nc1S(=O)(=O)c1ccccc1 0.414 µM, CCOc1ccc(C2CC(=O)c3c([nH]c(C(=O)OCc4ccccc4)c3C)C2)cc1 (stereo not given) 4.14 µM, COc1cc(Nc2nc(-c3ccc(OC)c(OC)c3)nc3ccccc23)cc(OC)c1 16.5 µM, CCOc1ccc(C2C(C(=O)Nc3ccc(Cl)cc3)=C(C)Nc3nc(C(F)(F)F)nn32)cc1 (stereo not given) 5.85 µM
